This is an account of results in PubChem BioAssay (NCI).

The structures appear in SMILES notation. This is part of a sample that, as a whole, favours compounds with a hit. Of some 83,000 tested, about 20% had one in any assay.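 For each line, cells grew in 96-well plates with the test compound present at a single concentration for 48 hours.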 The source made the active and inactive calls. Rule for the calls: active = growth percent below 10; inactive = the rest.

The test has as its system HL-60(TB) leukemia. The experiment in a line: NCI-60 one-dose screen, 48 h (100 = growth as untreated, 0 = no growth, -100 = all killed). The note with it: 10 µM unless noted.
Take `O=C(Nc1cccc(C(F)(F)F)c1)c1cc(-c2ccc(F)cc2F)ccc1O`: the growth was -40.7% (active). Turning to `C=CCn1c(SCC(=O)c2ccccc2)nnc1-c1c[nH]c2ccccc12`, the growth was 95.6% (inactive). Take `N=c1c2cc(-c3ccccc3)oc2ncn1/N=C/c1ccccc1`: the growth is 58.8% (inactive). With `C=C(C)[C@@H]1CC[C@]2(C(=O)NCCCN(CCC#N)CCC#N)CC[C@]3(C)[C@H](CC[C@@H]4[C@@]5(C)CCC(=O)C(C)(C)[C@@H]5CC[C@]43C)[C@@H]12`, the growth is 96.3% (inactive). As to `Cc1ccc(-n2cc(/C=C/C(=O)c3ccc(O)cc3)c(-c3ccc(S(C)(=O)=O)cc3)n2)cc1`, the growth is 27.5% (inactive). With `Brc1ccc2[nH]cc(-c3nn4cc(-c5nccs5)nc4s3)c2c1`, the growth was 59.1% (inactive). The result for `COc1cccc(N2CCN(c3ncnc4c3[nH]c3ccc(F)cc34)C[C@H]2C)c1` reads 33% (inactive); that for `COc1cc(-c2nc3ccc(-c4nnc(SCC(=O)Nc5ccc(C(C)=O)cc5)o4)cc3[nH]2)cc(OC)c1OC`, 104% (inactive). As for `O=C(Nc1ccc(N2CCOCC2)cc1)Nc1ccc2c(ccn2C(=O)c2cccc(F)c2)c1`, the growth is 96.7% (inactive). Regarding `CN(C)CCCOc1c2ccccc2nc2c1oc1ccc(Cl)cc12`, the growth was 9.14% (active).

Consider `COc1ccc(-c2nc3cc(Cl)c(Cl)cc3n2CC(=O)N=Nc2c(O)[nH]c3ccc(Br)cc23)cc1`, for which the growth was 80.2% (inactive). On to `CCN(CC)c1ccc(/C=N/NC(=O)c2ccc(S(N)(=O)=O)cc2)cc1`, for which the growth was 2.37% (active). For `CCOC(=O)c1sc(N)c(C(=O)OCC)c1C`, the growth is 38.5% (inactive). With `O=C(N/N=C/c1ccc([N+](=O)[O-])o1)c1[nH]c2ccc(Br)cc2c1-c1ccccc1`, the growth is -42.1% (active). As to `Fc1ccc(-c2cn3c(-c4c[nH]c5ccc(Br)cc45)csc3n2)cc1`, the growth was 104% (inactive). The same measure for `CN(C)c1ncc(/C=C2\SC(=S)N(Cc3ccccc3Cl)C2=O)s1`: 94% (inactive). The result for `NC(N)=NS(=O)(=O)c1ccc(N=NC2C(=O)NN(c3ccccc3)C2=O)cc1` (stereo not drawn) reads 107% (inactive). In the case of `CC1=C(C)C(=O)C(Nc2cccc(C)c2)=C(Br)C1=O`, the growth was 37% (inactive). On to `O=S(=O)(NC1CC2CCC1C2)c1ccc2c(c1)C(=NO)c1cc(S(=O)(=O)NC3CC4CCC3C4)ccc1-2` (stereo not drawn), for which the growth was -29.7% (active).

For the compound `CCOC(=O)c1c(NC(=O)c2cccc(C(F)(F)F)c2)sc2c3c(ccc12)OCN(C)C3`, the growth was -56.3% (active). The result for `CC(=NNc1ncnc2ccccc12)c1ccc(S(C)(=O)=O)cc1` reads 98.9% (inactive); that for `CN(C)CCCOc1ccc2c(c1)CN(C(=O)c1cc(C(=O)N3Cc4cccc(F)c4C3)ccc1O)C2`, 107% (inactive); that for `Cc1ccc(NC2=C(Cl)C(=O)c3nc(C)ccc3C2=O)c(C)c1`, -14.8% (active). The result for `CN(C)c1ccc(/C=c2\sc3nc4ccccc4n3c2=O)cc1` reads 94.7% (inactive); that for `Cc1ccc(NC(=O)N[C@@H](Cc2cc(F)cc(F)c2)C(=O)NC2C(=O)N3C[C@H](O)C[C@H]3C(=O)N3CCCC[C@H]3C(=O)N[C@@H](CO)C(=O)N3C[C@H](C)C[C@H]3C(=O)O[C@H]2C)c(F)c1` (stereo partly drawn), 16.2% (inactive); that for `COc1ccc(C(=O)c2c(N)c(C#N)cn2-c2ccc(Cl)cc2Cl)cc1`, 84.7% (inactive).

In the case of `N#Cc1c(-c2cccs2)cc(-c2cnccn2)nc1SCC(=O)c1ccc(F)cc1`, the growth was 131% (inactive). For `O=C(Nc1ccc(F)c(F)c1)c1cc(-c2ccc(F)cc2F)ccc1O`, the growth is -30.8% (active). `Cc1sc2c(c1C)c(=O)nc1c(-c3nc(-c4ccc(F)cc4)no3)n[nH]n12`: the growth is 103% (inactive). As for `CCCCCc1ccc(S(=O)(=O)Nc2cccc(-c3csc(NC(=O)CCCCCN4CCN(C)CC4)n3)c2)cc1`, the growth is -41.5% (active).

Take `COc1ccc(Cn2cc(C#N)c(N)c2C(C)=O)cc1`: the growth is 103% (inactive). For `CCCCCCCCCCCC(=O)NC(C)(C)C(=O)N1CCCC1C(=O)NC(C)(C)C(=O)NC(C)(C)C(=O)N1CCCC1C(=O)NC(C)(C)C(=O)NC(C)(C)C(=O)N1CCCC1C(=O)NC(C)C(=O)NCCC(=O)NC(C)C(=O)NC(C)(C)C(=O)NC(C)(C)C(=O)NC(C)(C)C(=O)NCCC(=O)NC(C)(C)C(=O)NC(C)(C)C(=O)NC(C)(C)C(=O)NC(C)C(=O)NCCC(=O)O` (stereo not drawn), the growth was -66.3% (active). As for `Cc1sc2nc(NCc3ccccc3Cl)[nH]c(=O)c2c1C`, the growth was 75.1% (inactive).
